Compounds with a hit are over-represented: about 5.5% of the library has one in this group of screens.
Chronic BCR inh = qHTS Assay to Find Inhibitors of Chronic Active B-Cell Receptor Signaling. 340,000 tested, 0.05% active. ABC-DLBCL IkBa-CBG/CBR reporter, luminescence ratio, 4 h. Potency, µM (highest dose often 46.1 µM), most hits filed as inhibitors; active = well fitted inhibition curve with a large enough effect in the signal ratio, with a control signal flat, not every such curve was filed as active; inconclusive = small, poorly fitted or top-dose-only effect, or effect the other way, or a change in a side signal; the % refers to the signal ratio
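TMD8 human ABC-DLBCL cells with doxycycline-inducible IκBα–green luciferase fusion and unfused red luciferase, in 0.5% FBS medium; compounds up to 46 uM, 4 h at 37C. Green/red luminescence ratio, filter-overlap corrected, fitted to concentration-response curves.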
RORgamma inh = qHTS for inhibitors of ROR gamma transcriptional activity | Nuclear receptor ROR-gamma (Mus musculus), P51450 | Drosophila S2 Gal4-RORgamma UAS-luciferase reporter, 20 h | Potency, µM (doses to about 53.6 µM), most hits filed as inhibitors | 310,000 tested, 5.4% active; note: nearly all actives have a fitted effect of over 60% in size
Target sequence (P51450 whole entry, looked up, the tested form may be a part): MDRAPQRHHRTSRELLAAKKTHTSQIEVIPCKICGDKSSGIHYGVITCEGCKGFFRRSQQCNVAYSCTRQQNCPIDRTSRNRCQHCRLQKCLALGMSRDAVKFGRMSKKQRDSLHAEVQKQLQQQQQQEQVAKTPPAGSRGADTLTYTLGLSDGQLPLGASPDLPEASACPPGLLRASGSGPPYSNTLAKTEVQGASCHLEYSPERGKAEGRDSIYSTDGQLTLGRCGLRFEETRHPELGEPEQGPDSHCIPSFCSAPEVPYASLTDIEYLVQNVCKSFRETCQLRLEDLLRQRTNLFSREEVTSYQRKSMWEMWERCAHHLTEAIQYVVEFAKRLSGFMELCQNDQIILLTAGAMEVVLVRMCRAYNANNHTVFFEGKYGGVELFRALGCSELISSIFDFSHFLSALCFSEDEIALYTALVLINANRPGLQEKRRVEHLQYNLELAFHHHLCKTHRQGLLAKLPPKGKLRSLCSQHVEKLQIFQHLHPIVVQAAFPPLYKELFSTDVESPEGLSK
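In this cell-based reporter format, copper sulfate (700 uM final) drives Gal4–ROR gamma fusion expression from a metallothionein promoter in Drosophila Schneider cells; compounds preincubated 1 hr, reporter read after 20 hr at ambient temperature.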
Mito fusion act = qHTS Assay for Small Molecule Inhibitors of Mitochondrial Division or Activators of Mitochondrial Fusion | AID 485298, 2010 | 320,000 tested, 0.23% active | Potency, µM (highest dose often 46.1 µM), hits mostly activators | S. cerevisiae fusion-defective mutant growth rescue, CellTiterGlo 48 h; note: nearly all actives have a fitted effect of over 45% in size
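Read-out: ATP-based luminescence (CellTiterGlo, 10 min ambient) reporting growth of fusion-defective ts yeast after 48 hours at 37C on glycerol/ethanol YPEG medium in the presence of compound.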
Integrin act MD = qHTS for Activators of Integrin-Mediated Alleviation for Muscular Dystrophy; alpha7betagal myoblasts, beta-gal FDG fluorescence, 48 h; Potency, µM (doses to about 38.3 µM), most hits filed as activators; 350,000 tested, 0.064% active; AID 624291, 2012; note: nearly all actives have a fitted effect of over 60% in size
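alpha7betagal+/- myoblasts (passage 13, 250/well) treated 48 h at 37C with compounds at 1:260 dilution of DMSO stock. Lysed, then beta-galactosidase activity read as FDG fluorescence (ex 480/em 540) after 30 min, with pre-read for autofluorescence.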
uPA surface inh = qHTS for Inhibitors of Cell Surface uPA Generation; cell surface uPA generation assay, qHTS; Potency, µM (highest dose often 38.3 µM), usual class: inhibitors; 330,000 tested, 0.31% active; active = well fitted inhibition curve with a large enough effect; inconclusive = small, poorly fitted or top-dose-only effect; inactive = no such curve, though single readings can be large or run the other way; tested in mouse RAW 264.7 cells; note: nearly all actives have a fitted effect of over 55% in size
VP16 counter = VP16 counterscreen qHTS for inhibitors of ROR gamma transcriptional activity. AID 2546, 2010. Potency, µM (highest dose often 53.6 µM), hits mostly inhibitors. Drosophila S2 Gal4-VP16 UAS-luciferase, luminescence, 20 h. 310,000 tested, 3.5% active;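 note: Gal4-VP16 expression switched on by copper sulfate through the metallothionein promoter; nearly all actives have a fitted effect of over 50% in size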
Each line names hits and unclear results; the compound was inactive in the other large screens; ! = not confirmed by another sample. Unless noted, calls come from the whole dose curve; as a rule, active = well fitted curve in the direction sought with a large enough effect; inconclusive = small, poorly fitted or top-dose-only effect, or another doubt; inactive = no such curve, though single readings can be large; an effect the other way counts as inactive or inconclusive.

Cc1nc2ccccc2c(=O)n1/N=C/c1ccc(F)cc1	none
O=C(NN=C1C2CC3CC(C2)CC1C3)c1cccs1	Chronic BCR inh inconclusive
CCCCCCCC/C=C\CCCCCCCC(=O)NCCCC(=O)O	none (no result: Chronic BCR inh, Mito fusion act, Integrin act MD, uPA surface inh)
CC(=O)c1cccc(NC(=S)NC(=O)CC(C)C)c1	Chronic BCR inh inconclusive, RORgamma inh inconclusive, VP16 counter 7.94µM (no result: uPA surface inh)
Cc1cc(C)n(CC(=O)n2nc(C)cc2C)n1	Chronic BCR inh inconclusive, RORgamma inh 0.32µM
COc1ccc(/C=N/NC(N)=S)cc1OC(=O)c1ccccc1	Chronic BCR inh inconclusive, RORgamma inh 12.6µM, VP16 counter inconclusive
CCN(CC)S(=O)(=O)c1ccc(C)c(NC(=S)NC2CCCCC2)c1	RORgamma inh 10µM, VP16 counter inconclusive
CN(C)S(=O)(=O)c1ccc(C(=O)Nc2nnc(SCC(=O)NCC3CCCO3)s2)cc1 (stereo not given)	uPA surface inh 7.9µM
O=C(NCCC1=CCCCC1)c1ccc(F)cc1	Chronic BCR inh inconclusive, RORgamma inh inconclusive, VP16 counter 11.2µM
COc1ccc(-n2cccc2/C=C/[N+](=O)[O-])cc1	Chronic BCR inh inconclusive, RORgamma inh 10µM, VP16 counter inconclusive
O=C(CC1C(=O)NCCN1Cc1ccccc1C(F)(F)F)NC1CCCCC1 (stereo not given)	none
O=S(=O)(Nc1cccc2cccnc12)c1ccc(Br)s1	RORgamma inh 0.56µM, VP16 counter 1.1µM (no result: Chronic BCR inh, Mito fusion act, Integrin act MD, uPA surface inh)
CCN(CC)c1ccc2cc(NC(=O)CCC(=O)O)c(=O)oc2c1	Chronic BCR inh inconclusive, RORgamma inh 0.79µM, uPA surface inh inconclusive, VP16 counter 1.3µM
CN(C)c1cc(-c2ccc(Br)cc2)oc(=O)c1Cl	Chronic BCR inh inconclusive
CCOC(=O)c1cc(C)sc1NC(=S)Nc1ccccc1	Chronic BCR inh inconclusive, RORgamma inh inconclusive, VP16 counter 3.16µM
COc1cc2oc(=O)cc(-c3ccc(-c4sccc4C=O)cc3)c2c(OC)c1OC	none (no result: Chronic BCR inh, Mito fusion act, Integrin act MD, uPA surface inh)
O=C(O)CCCCCN1C(=O)/C(=C\c2ccncc2)SC1=S	Chronic BCR inh inconclusive, RORgamma inh 12.6µM, VP16 counter 10µM
CC(C)Cn1c(=O)c(C(=O)NCc2ccc3c(c2)OCO3)c(O)c2ccccc21	RORgamma inh inconclusive, VP16 counter inconclusive
Cc1ccc2nc(-c3cccc(N)c3)oc2c1	uPA surface inh inconclusive
CCOc1ccc(-c2c(C(=O)N/N=C/c3cccs3)nnn2-c2nonc2N)cc1	RORgamma inh 2.2µM, VP16 counter 6.3µM
COc1ccc(C)c2sc(N(CCN(C)C)C(=O)/C=C/c3cccs3)nc12	Chronic BCR inh inconclusive, uPA surface inh inconclusive, VP16 counter inconclusive
CCOc1ccc(N(CC(=O)N/N=C/c2ccccn2)S(=O)(=O)c2ccc(Cl)cc2)cc1	RORgamma inh 10µM, uPA surface inh inconclusive, VP16 counter inconclusive
Cc1ccc(-c2c(C(=O)N/N=C/c3cccs3)nnn2-c2nonc2N)cc1	Chronic BCR inh inconclusive, RORgamma inh 7.1µM, VP16 counter 5.6µM
COC(=O)c1c(C)oc2ccc(N(C(=O)c3ccncc3)S(=O)(=O)c3ccccc3)cc12	Chronic BCR inh inconclusive, VP16 counter inconclusive
CCNc1nc(NCC)nc(N(C)N)n1	RORgamma inh 7.1µM, VP16 counter inconclusive
CCNC(=S)NNC(=O)c1csc(C(C)C)c1	none
COc1ccc(OCC(=O)NNC(=S)NC(=O)C2CC2)cc1	none
Cc1onc(-c2ccccc2)c1NC(=O)Nc1c(-c2ccccc2)noc1C	none
COC(=O)Cc1ccc(NC(=O)c2ccccc2Br)cc1	none
CC1=NN(C(=O)c2c(Br)c(C)nn2C)C(O)(C(F)(F)F)C1 (stereo not given)	Chronic BCR inh inconclusive, RORgamma inh 20µM, VP16 counter inconclusive
O=C(N/N=C/c1ccco1)c1cc(-c2ccncc2)nc2ccccc12	Chronic BCR inh inconclusive, uPA surface inh inconclusive (no result: RORgamma inh, VP16 counter)
COc1cccc(NC(=S)NC(=O)Cc2ccccc2)c1	none (no result: Chronic BCR inh, RORgamma inh, Mito fusion act, VP16 counter)
O=C(NCc1cc([N+](=O)[O-])ccc1O)c1cc(-c2ccncc2)nc2ccccc12	Chronic BCR inh inconclusive, RORgamma inh 14µM, VP16 counter 8.9µM
Cn1c(/C(C#N)=C(\O)c2ccc([N+](=O)[O-])cc2)nc2ccccc21	Chronic BCR inh inconclusive
CN(C(=O)COc1ccccc1C(=O)NCCOc1ccccc1)c1ccccc1	Chronic BCR inh inconclusive, RORgamma inh inconclusive, VP16 counter 7.9µM
C=CCn1c(SC(F)F)nc2scc(-c3ccco3)c2c1=O	Chronic BCR inh inconclusive, RORgamma inh inconclusive, VP16 counter 5µM
O=C(Nc1ccc[n+](CC(=O)c2cccc3ccccc23)c1)c1ccccc1	RORgamma inh inconclusive, VP16 counter 11µM
CCN(CC(=O)Nc1ccccc1C(=O)Nc1ccccc1)Cc1nc2ccccc2c(=O)[nH]1	RORgamma inh 3.5µM, VP16 counter inconclusive
Cc1noc(NS(=O)(=O)c2cccc3c(N(C)C)cccc23)c1C	none (no result: Chronic BCR inh, Mito fusion act, Integrin act MD, uPA surface inh)
CC(=O)Nc1ccc(-c2cn3cc(C)ccc3n2)cc1	RORgamma inh 7.08µM, uPA surface inh 4.47µM, VP16 counter inconclusive
CN(Cc1cnn(Cc2ccccc2)c1)C(=O)c1cccc(S(=O)(=O)N2CCOCC2)c1	uPA surface inh 6.31µM (no result: RORgamma inh, VP16 counter)
CC(=O)c1cccc(NC(=O)c2noc3c2CCc2ccccc2-3)c1	Chronic BCR inh inconclusive, RORgamma inh 0.71µM, VP16 counter 2.2µM
CCOc1ccc(C(=O)CCN2CCCCCC2)cc1	Chronic BCR inh inconclusive, RORgamma inh 4.5µM, VP16 counter 5.6µM
CCOC(=O)c1ccccc1NC(=O)COC(=O)c1ccc(OCC(=O)N2CCOCC2)c(OCC)c1	none (no result: Chronic BCR inh, RORgamma inh, Mito fusion act, VP16 counter)
S=C(NCCCCc1ccccc1)NCc1ccccc1	RORgamma inh 16µM, Integrin act MD inconclusive, VP16 counter inconclusive
Cc1cc(/C=N/NC(=O)c2ccc(O)cc2)c(C)n1CC(C)C	Chronic BCR inh inconclusive, RORgamma inh 7.9µM, Integrin act MD inconclusive
S=C(NCCc1ccccc1)Nc1ccccc1Cl	RORgamma inh 5.6µM, VP16 counter 10µM
Fc1ccc(-n2nnc(-c3nccs3)n2)cc1	Chronic BCR inh inconclusive, RORgamma inh inconclusive, uPA surface inh inconclusive, VP16 counter inconclusive
Cc1ccc(Cc2nnc(SCC(=O)Nc3ccccc3)n(N)c2=O)cc1	none (no result: RORgamma inh, VP16 counter)
COc1cccc(C2CC(c3cccs3)=NN2C(=O)c2ccco2)c1O (stereo not given)	Chronic BCR inh inconclusive, RORgamma inh 5.62µM, Mito fusion act inconclusive

Screens from PubChem.
